Measured values: PubChem BioAssay (NCATS)
“And” between values parts separate entries of the source, which are not always exact repeats. Identical values can stand only once. Results filed as inconclusive are left out. The source made the active and inactive calls. Unless noted, calls come from the whole dose curve; as a rule, active = well fitted curve in the direction sought with a large enough effect; inconclusive = small, poorly fitted or top-dose-only effect, or another doubt; inactive = no such curve, though single readings can be large; an effect the other way counts as inactive or inconclusive.

What was measured:
[1] = Cell Viability - BJ (AID 421; calls by dose curve;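 note: potency is the fitted concentration of half-maximal effect; cells exposed to compound for 40 hours at 37 °C before readout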); conditions: BJ fibroblast viability, qHTS
Summary of the method: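 Normal human BJ foreskin fibroblasts, 1500/well in complete medium, treated 40 hr at 37 °C. Cellular ATP by CellTiter-Glo luminescence; normalized to DMSO and 100 uM tamoxifen, AC50 from Hill fit.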

[2] = Cell Viability - HepG2 (AID 433; calls by dose curve;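 note: potency is the fitted concentration of half-maximal effect; cells exposed to compound for 40 hours; potency for ATP loss meaning cytotoxicity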); conditions: qHTS
Summary of the method: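 Cytotoxicity read as ATP loss (CellTiter-Glo luminescence) after 40 hr compound exposure of HepG2, 1500 cells/well, 37 °C. AC50 by Hill equation; 0% set by DMSO, 100% inhibition by 100 uM tamoxifen.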

[3] = Cell Viability - MRC5 (AID 434; calls by dose curve;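 note: potency is the fitted concentration of half-maximal effect; cells exposed to compound for 40 hours at 37 °C; potency reflects cytotoxicity seen as loss of intracellular ATP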); conditions: MRC5 lung fibroblast viability, qHTS
Summary of the method: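 ATP luminescence read-out (CellTiter-Glo, 20 min RT) after 40 hr, 37 °C compound exposure of 1500 MRC5 cells/well. Data normalized to DMSO (basal) and 100 uM tamoxifen (100% inhibition); AC50 from standard Hill equation.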

[4] = target: Mitogen-activated protein kinase 10 (Mus musculus) (UniProt Q61831); test: JNK3 AlphaScreen Assay (AID 530; active = well fitted curve in either direction with a large enough effect, not every such curve was filed as active;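 note: kinase came from lysate of stimulated human HepG2 cells; signal reports phosphorylation of biotinylated GST-cJun 1-79 at Ser73 with 10 µM ATP; % is set by controls: 0 for no effect and ±100 for the full control effect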)
Summary of the method: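 HepG2 lysate (IL-1b/TNFa pre-activated) + biotin-GST-cJun 1-79 + anti-pSer73 cJun; cpd titration, 15 min RT; ATP 10 uM start; Tris pH 7.6, MgCl2, DTT, vanadate; beads in EDTA buffer; AlphaScreen.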

[5] = Cell Viability - N2a (AID 540); conditions: N2a mouse neuroblastoma cell viability; at 92.2 µM (top of the series);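 note: cells exposed to compound for 40 h at 37 °C; plate controls were DMSO alone for no effect and tamoxifen control for full effect; nearly all actives have a fitted effect of over 45% in size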
Summary of the method: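 In this qHTS cytotoxicity screen, ATP-dependent luciferase luminescence reports viable N2a cells after a 40 hr compound exposure in complete culture medium. Potencies are AC50 values from standard Hill equation fits.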

[6] = Cell Viability - HUV-EC-C (AID 542);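 note: cells exposed to compound for 40 hours; % is set by controls: 0 for no effect and ±100 for the full control effect; nearly all actives have a fitted effect of over 35% in size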
Summary of the method: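 Concentration-dependent ATP loss in HUV-EC-C cells is the measure. Exposure lasts 40 hr at 37 °C; luminescence follows CellTiter-Glo addition, and Hill fits give AC50.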

[7] = Cell Viability - SH-SY5Y (AID 544); conditions: SH-SY5Y neuroblastoma cell viability; viability change, negative = cytotoxic: at 92.2 µM (top of the series);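 note: cells exposed to compound for 40 hours; 0% = DMSO alone and -100% = 100 µM tamoxifen; nearly all actives have a fitted effect of over 55% in size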
Summary of the method: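 Quantitative HTS in SH-SY5Y neuroblastoma cells, 40 hr treatment at 37 °C, ATP content by luciferase luminescence; AC50 from Hill fits.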

[8] = Cell Viability - Renal Proximal Tubule (AID 545); conditions: renal proximal tubule cells viability; at 91.7 µM (top of the series), primary cells of rat origin unless noted;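 note: cells exposed to compound for 40 hours; 0% = DMSO only and -100% = 100 µM tamoxifen; nearly all actives have a fitted effect of over 40% in size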
Summary of the method: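 Viability taken as intracellular ATP (CellTiter-Glo luminescence) after 40 hr, 37 °C compound treatment of primary proximal tubule cells from rat kidney, 1000 cells/well; Hill-equation fits of qHTS concentration-response data gave AC50.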

[9] = qHTS Assay for Identification of Small Molecule Inducers of Hypoxia Response (AID 2120; active = well fitted curve in the direction sought with a large enough effect in the signal ratio, with a control signal flat, not every such curve was filed as active; the % refers to the signal ratio; note: 0% is about no effect)
Summary of the method: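 HRE-bla ME-180, 2500 cells/well, 0.5% dialyzed FBS medium; cpd titration, 17 h 37 degrees C; CCF4 2.5 h RT; Ex 405, Em 460/530 ratio -> %Activity, AC50.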

[10] = target: Peroxisome proliferator-activated receptor delta (Homo sapiens) (UniProt Q03181); test: qHTS assay for small molecule agonists of peroxisome proliferator-activated receptor delta signaling (AID 588534; calls by dose curve;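 note: 0% = DMSO basal wells and 100% = positive control agonist at 10 µM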)
Summary of the method: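 EC50 and efficacy values derive from Hill fits of a concentration series in a beta-lactamase reporter cell assay. Exposure is 18 hrs at 37 C, with CCF4 fluorescence as the readout.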

[11] = target: Voltage-gated inwardly rectifying potassium channel KCNH2 (Homo sapiens) (UniProt Q12809); test: qHTS Assay for Small Molecule Inhibitors of the Human hERG Channel Activity (AID 588834);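 note: top concentration of the series differs between compounds; % is set by controls: 0 for no effect and ±100 for the full control effect; lower thallium flux fluorescence means stronger hERG block; nearly all actives have a fitted effect of over 50% in size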
Summary of the method: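 hERG block measured as reduced thallium-dye (FluxOR) fluorescence after stimulation buffer addition, read over 2 min. Cells were hERG-BacMam-transduced U2OS exposed to compound ~10 min […]; concentration-response fitted with Hill equation for AC50.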

[12] = KB-8-5-11 P-gp reporter qHTS against the NCATS DSHEA and TCM libraries (AID 1919977); note: 0% is about no effect
Summary of the method: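 CellTiter-Glo luminescence measured viability after ~72 h exposure (37C, 5% CO2) of KB-8-5-11 cervical adenocarcinoma cells overexpressing P-gp. Colchicine was omitted during assay. Substances were tested as titrations.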

Sequence of Voltage-gated inwardly rectifying potassium channel KCNH2 (Homo sapiens) (Q12809 whole entry, looked up): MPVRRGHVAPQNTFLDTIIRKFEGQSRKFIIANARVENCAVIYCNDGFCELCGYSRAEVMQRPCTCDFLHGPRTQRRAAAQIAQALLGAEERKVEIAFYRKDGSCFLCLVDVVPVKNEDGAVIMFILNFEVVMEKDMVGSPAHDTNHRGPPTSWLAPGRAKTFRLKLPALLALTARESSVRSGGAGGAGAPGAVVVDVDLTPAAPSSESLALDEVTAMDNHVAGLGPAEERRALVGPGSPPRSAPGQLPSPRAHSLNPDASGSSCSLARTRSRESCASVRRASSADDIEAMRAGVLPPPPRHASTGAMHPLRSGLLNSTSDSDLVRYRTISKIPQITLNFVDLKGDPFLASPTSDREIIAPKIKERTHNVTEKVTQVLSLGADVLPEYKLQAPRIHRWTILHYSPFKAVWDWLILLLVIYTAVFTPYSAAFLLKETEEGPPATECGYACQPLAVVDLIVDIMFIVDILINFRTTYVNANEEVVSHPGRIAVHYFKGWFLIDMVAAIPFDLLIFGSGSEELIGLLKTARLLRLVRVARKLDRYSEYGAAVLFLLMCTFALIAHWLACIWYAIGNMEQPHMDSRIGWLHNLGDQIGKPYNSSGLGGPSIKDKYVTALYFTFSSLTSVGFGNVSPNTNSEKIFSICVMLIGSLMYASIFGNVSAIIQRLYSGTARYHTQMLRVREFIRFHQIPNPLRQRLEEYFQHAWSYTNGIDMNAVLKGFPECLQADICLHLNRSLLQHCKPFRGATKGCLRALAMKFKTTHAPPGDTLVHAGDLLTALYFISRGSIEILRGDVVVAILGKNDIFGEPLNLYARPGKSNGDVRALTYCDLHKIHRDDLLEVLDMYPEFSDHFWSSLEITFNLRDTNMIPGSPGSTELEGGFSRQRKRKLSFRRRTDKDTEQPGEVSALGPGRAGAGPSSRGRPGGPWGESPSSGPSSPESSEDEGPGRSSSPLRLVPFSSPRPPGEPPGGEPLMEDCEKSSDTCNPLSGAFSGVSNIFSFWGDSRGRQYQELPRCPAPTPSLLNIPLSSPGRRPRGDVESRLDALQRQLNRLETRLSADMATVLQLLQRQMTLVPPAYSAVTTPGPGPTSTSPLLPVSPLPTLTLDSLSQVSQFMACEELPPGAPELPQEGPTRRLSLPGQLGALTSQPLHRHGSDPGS
Sequence of Peroxisome proliferator-activated receptor delta (Homo sapiens) (Q03181 whole entry, looked up): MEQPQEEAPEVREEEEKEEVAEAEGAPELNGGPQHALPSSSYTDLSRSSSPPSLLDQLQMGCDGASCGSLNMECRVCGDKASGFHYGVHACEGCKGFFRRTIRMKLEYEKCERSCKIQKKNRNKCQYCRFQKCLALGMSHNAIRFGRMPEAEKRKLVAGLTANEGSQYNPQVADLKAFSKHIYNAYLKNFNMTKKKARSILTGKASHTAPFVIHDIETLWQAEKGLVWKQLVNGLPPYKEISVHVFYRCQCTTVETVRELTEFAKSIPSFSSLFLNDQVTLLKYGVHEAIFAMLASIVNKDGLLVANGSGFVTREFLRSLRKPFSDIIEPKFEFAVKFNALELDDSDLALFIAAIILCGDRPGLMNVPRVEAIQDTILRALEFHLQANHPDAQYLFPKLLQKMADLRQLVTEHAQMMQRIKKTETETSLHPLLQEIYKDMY

C=C(C)C#N
inactive: Potency [1] > 92 µM | Potency [2] > 92 µM | Potency [3] > 92 µM | outcome [4] | activity change, negative = cytotoxicity [5] 1.28% | Potency [6] | Potency [7] | activity change, negative = cytotoxicity [8] 0.281% | outcome [9] | outcome [10] | Potency [11]

C=C(C)[C@H]1CC=C(C)C(=O)C1
inactive: outcome [10] | Potency [12]

NC(=S)Nc1ccccc1
inactive: Potency [1] > 92 µM | Potency [2] > 92 µM | Potency [3] > 92 µM | outcome [4] | activity change, negative = cytotoxicity [5] -0.295% and -0.273% | Potency [6] | Potency [7] | activity change, negative = cytotoxicity [8] -4.19% [at 91.7 µM] and 2.38% [at 91.7 µM] | outcome [9] | outcome [10] | Potency [11]

CCCCC/C=C/C(=O)CCc1ccc(O)c(OC)c1
inactive: Potency [12]

c1ccc2c(c1)CCCC2
inactive: Potency [1] > 92 µM | Potency [2] > 92 µM | Potency [3] > 92 µM | outcome [4] | activity change, negative = cytotoxicity [5] 9.97% | Potency [6] | Potency [7] | activity change, negative = cytotoxicity [8] -0.896% | outcome [9] | Potency [11]

O=NN(c1ccccc1)c1ccccc1
inactive: Potency [1] > 92 µM | Potency [2] > 92 µM | Potency [3] > 92 µM | outcome [4] | activity change, negative = cytotoxicity [5] 2.63% | Potency [6] | Potency [7] | activity change, negative = cytotoxicity [8] -4.13% | outcome [9] | outcome [10] | Potency [11]

CC1(C)CC[C@]2(C(=O)O)CC[C@]3(C)C(=CCC4[C@@]5(C)CC[C@@H](O)C(C)(C)C5CC[C@]43C)C2C1 (stereo not given in full)
inactive: Potency [12]

CCCCOCCOP(=O)(OCCOCCCC)OCCOCCCC
inactive: Potency [1] > 92 µM | Potency [2] > 92 µM | Potency [3] > 92 µM | outcome [4] | activity change, negative = cytotoxicity [5] -1.66% | Potency [6] | Potency [7] | activity change, negative = cytotoxicity [8] 5.24% [at 91.7 µM] | outcome [9] | outcome [10]

C=CC(=C)C
inactive: Potency [1] > 92 µM | Potency [2] > 92 µM | Potency [3] > 92 µM | outcome [4] | activity change, negative = cytotoxicity [5] 4.7% | Potency [6] | Potency [7] | activity change, negative = cytotoxicity [8] 5.45% | outcome [9] | outcome [10] | Potency [11]

C=C1CC[C@H]2C[C@@H]1C2(C)C
inactive: Potency [12]

CCSC(=O)Cl
inactive: Potency [1] > 92 µM | Potency [2] > 92 µM | Potency [3] > 92 µM | outcome [4] | activity change, negative = cytotoxicity [5] 2.21% | Potency [6] | Potency [7] | activity change, negative = cytotoxicity [8] -4.42% | outcome [9] | outcome [10] | Potency [11]
